# Records with an inconclusive call do not appear. A call without a number means that no potency is given here. Activity calls are given as the source filed them. The call rests on the fitted dose curve; in most records, active means well fitted cell-killing curve with a large enough effect in the repeat runs; inconclusive means weak or mixed curves, or effect the other way; inactive means flat fitted curve, though single readings scatter.
# Assay: qHTS assay to identify small molecule agonists of the constitutive androstane receptor (CAR) signaling pathway - cell viability counter screen (AID 1224836); further: nearly all actives have a fitted effect of over 45% in size
# Details: HepG2-CYP2B6-hCAR viability, CellTiter-Fluor, 23 h, PK11195 added to every well; series mostly up to 92.4 µM
# From the text: U.S. Tox21 Program National Center for Advancing Translational Sciences [NCATS] NIH Chemical Genomics Center [NCGC] U.S. Environmental Protection Agency [EPA] National Institutes of Environmental Health Sciences [NIEHS] National Toxicology Program [NTP] U.S. Food and Drug Administration [FDA] Tox21 Assay Overview: The constitutive androstane receptor (CAR) is a nuclear receptor which regulates multiple drug metabolizing enzymes (DMEs) and transporters. Activating CAR will generally increase the transcription and subsequent translation of CYP2B6 and CYP3A4. These two DMEs represent about 50% of the drug metabolizing potential in the body. […] Recently, there have also been studies performed indicating CARs role in energy metabolism and cancer therapy. Therefore, inducing CARs activity could have a potential effect on diabetes and cancer. Identifying environmental toxins and compounds which modulate CAR, through the use of the Tox21 10K compound collection, will be an important step in determining the toxicity and potential therapeutic effects these factors will have on the human body. To differentiate true CAR agonists from cytotoxic substances, the assay is multiplexed with a cell viability assay.
# Tox21 Assay Protocol Summary: A double-stable (hCAR and CYP2B6-2.2kb) transfected cell line, derived from human hepatoma (HepG2) cells, was utilized for the duration of the quantitative high-throughput screens. The HepG2-CYP2B6-hCAR cells were dispensed at 2500 cells/4 uL/well in 1536-well white solid bottom plates using a Multidrop Combi. After the assay plates were incubated at 37 C/5% CO2 for 4 hrs, 23 nL of compounds at 15 concentrations (from 5-48 columns) or positive control (from 1 to 4 columns) were transferred to the assay plates using a Pintool station. One uL of PK11195 (final concentration = 0.75 uM) was added, using a Flying Reagent Dispenser, inside each well. After a 23 hr incubation period at 37 C/5% CO2, 1 uL of CellTiter-Fluor reagent was added into each well of the assay plates using a Flying Reagent Dispenser. The fluorescence intensity in the plates was then measured using a ViewLux plate reader.
# Potency means the concentration at half of the fitted maximal effect.
row,Structure (SMILES),Potency
1,O=C(O)CCCCC1CCSS1 (stereo not given),inactive
2,CCCCCCCCCCCCCCCCCC(=O)OCC(O)CO (stereo not given),inactive
3,C=CC(=O)NC(C)(C)CS(=O)(=O)O,inactive
4,CN(C)C=O,inactive
5,C=C(C)C(N)=O,inactive
6,CN(C)Cc1cc(CN(C)C)c(O)c(CN(C)C)c1,inactive
7,Cc1ccc(O)c(-n2nc3ccccc3n2)c1,inactive
8,NC(N)=NC(N)=NCCc1ccccc1,inactive
9,C[C@]12CC[C@@H]3c4ccc(O)cc4C[C@@H](CCCCCCCCCS(=O)CCCC(F)(F)C(F)(F)F)[C@H]3[C@@H]1CC[C@@H]2O (stereo not given in full),inactive
10,O=C1OC(c2ccc(O)cc2)(c2ccc(O)cc2)c2ccccc21,inactive
11,C[C@]12C[C@H](O)[C@H]3[C@@H](CCC4=CC(=O)CC[C@@]43C)[C@@H]1CC[C@@H]2C(=O)CO,inactive
12,CC1=NN(c2ccccc2)C(=O)C1,inactive
13,COCC(C)N (stereo not given),inactive
14,Cc1cccc2ccccc12,inactive
15,COC(=O)c1ccc(O)cc1,inactive
16,O=c1cc[nH]c(=O)[nH]1,inactive
17,COc1cc2c(c(OC)c1OC)-c1ccc(OC)c(=O)cc1[C@@H](NC(C)=O)CC2,inactive
18,CCOCCO,inactive
19,Cc1c(N(C)CS(=O)(=O)O)c(=O)n(-c2ccccc2)n1C,inactive
20,CC1(C)O[C@@H]2[C@@H](CO[C@@]3(COS(N)(=O)=O)OC(C)(C)O[C@@H]23)O1,inactive

row,Structure (SMILES),Potency
1,COCCOCCOC,inactive
2,N[C@@H](Cc1c[nH]c2ccccc12)C(=O)O,inactive
3,CC(=O)c1ccc(S(=O)(=O)NC(=O)NC2CCCCC2)cc1,inactive
4,C[C@]12C=CC(=O)C=C1CC[C@@H]1[C@@H]2C(=O)C[C@@]2(C)[C@H]1CC[C@]2(O)C(=O)CO,inactive
5,CN/C(=C\[N+](=O)[O-])NCCSCc1ccc(CN(C)C)o1,inactive
6,O=C(O)CN(CC(=O)O)CC(=O)O,inactive
7,COc1cc(O)c(C(=O)c2ccccc2)cc1S(=O)(=O)O,inactive
8,O=C1CCCCCN1,inactive
9,O=[N+]([O-])c1ccc(O)cc1,50.4 µM (active)
10,O=C(O)Cc1cccc2ccccc12,inactive
11,CCCCC/C(C=O)=C\c1ccccc1,inactive
12,Cc1c(N(C)C)c(=O)n(-c2ccccc2)n1C,inactive
13,NC(=O)N1c2ccccc2C=Cc2ccccc21,inactive
14,OC[C@@H](O)[C@@H](O)[C@H](O)[C@H](O)CO,inactive
15,CC(C)CC(C)CC(O)CC(C)C (stereo not given),inactive
16,CCc1cc(C(N)=S)ccn1,inactive
17,CC(=O)Oc1ccccc1C(=O)O,inactive
18,COc1ccccc1O,inactive
19,CCCCOCCOCCSC#N,inactive
20,CC(=O)CCC(C)C,inactive
